Results reported in the supplement of paper PMC9262897, “Low-cost anti-mycobacterial drug discovery using engineered E. coli” (Nature Communications, 2022).
Where a name gives a salt, the structure may show the parent alone. ± gives the standard deviation of the averaged measurements.

system: E. coli TESEC Mtb Alr; assay: growth (OD600 after 10 h); higher = more growth (less inhibition); conditions: arabinose 10000000 nM; compound 0.1 mM; raw OD600 reference: median of DMSO wells […], cell-free background 0.052
Protocol: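 TESEC Mtb Alr E. coli (ΔaraC ΔtolC ΔentC Δalr ΔdadX, arabinose-inducible Mtb Alr) or the Alr+ wild-type control strain, grown in defined M9-fructose medium without D-alanine in 96-well plates with Prestwick library compounds at 0.1 mM and 1% DMSO. Low Alr induction is 0.1 µM arabinose and high induction is 10 mM arabinose.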

Row | SMILES | growth
1 | COc1cc(N)c(Cl)cc1C(=O)NC1CCN(Cc2ccccc2)CC1 [Clebopride maleate] | 0.314 ± 0.016
2 | CCN1CCN(c2cc3c(cc2F)c(=O)c(C(=O)O)cn3C2CC2)CC1 [Enrofloxacin] | 0.0522 ± 0.001
3 | Nc1ccn([C@H]2CC[C@@H](CO)O2)c(=O)n1 [Zalcitabine] | 0.353 ± 0.02
4 | COCCOC(=O)C1=C(C)NC(C)=C(C(=O)OC(C)C)C1c1cccc([N+](=O)[O-])c1 (stereo unspecified) [Nimodipine] | 0.0716 ± 0.011
5 | C[C@H]1O[C@@H](O[C@H]2[C@@H](O)C[C@H](O[C@H]3[C@@H](O)C[C@H](O[C@H]4CC[C@@]5(C)[C@H](CC[C@@H]6[C@@H]5C[C@@H](O)[C@]5(C)[C@@H](C7=CC(=O)OC7)CC[C@]65O)C4)O[C@@H]3C)O[C@@H]2C)C[C@H](O)[C@@H]1O [Digoxin] | 0.329 ± 0.044
6 | COc1cccc2c1C(=O)c1c(O)c3c(c(O)c1C2=O)C[C@@](O)(C(C)=O)C[C@@H]3O[C@H]1C[C@H](N)[C@H](O)[C@H](C)O1 [Daunorubicin hydrochloride] | 0.0536 ± 0.00026
7 | O=C(CCNNC(=O)c1ccncc1)NCc1ccccc1 [Nialamide] | 0.337 ± 0.023
8 | CC(=O)S[C@@H]1CC2=CC(=O)CC[C@]2(C)[C@H]2CC[C@@]3(C)[C@@H](CC[C@@]34CCC(=O)O4)[C@H]12 [Spironolactone] | 0.0959 ± 0.016
9 | CCN1CCCC1CNC(=O)c1cc(S(N)(=O)=O)ccc1OC (stereo unspecified) [Sulpiride] | 0.35 ± 0.017
10 | COc1ncnc(NS(=O)(=O)c2ccc(N)cc2)c1OC [Sulfadoxine] | 0.306 ± 0.007
11 | C[C@@H]1C[C@H]2[C@@H]3C[C@H](F)C4=CC(=O)C=C[C@]4(C)[C@@]3(Cl)[C@@H](O)C[C@]2(C)[C@H]1C(=O)COC(=O)C(C)(C)C [Clocortolone pivalate] | 0.377 ± 0.017
